Assay outcomes deposited in PubChem by National Center for Advancing Translational Sciences (NCATS).
Pf Dd2 growth: inhibitors of Plasmodium falciparum Dd2 growth | P. falciparum Dd2 growth, SYBR Green, 72 h | Potency, µM (doses to about 28.9 µM), hits mostly inhibitors | actives 4.3% (n = 120,000) | AID 1347417; active = well fitted inhibition curve with a large enough effect; note: nearly all actives have a fitted effect of over 65% in size
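Readout: SYBR Green fluorescence, 485 nm excitation, 535 nm emission, after ~16 h lysis at 37C. Before that, Dd2-infected red cells (2.5% hematocrit) grew 72 h with compound, 29 uM top final concentration.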
Numbers stand for hits; - = inactive; [ ] = dose if it differs, or a comment. This is one part of a sample in which hits are shown more often than they occur.

SMILES	Pf Dd2 growth
COc1ccc(NC(=O)NCc2c(-n3cccc3)sc3c2CCCC3)c(OC)c1	-
Cc1ccccc1CNC(=O)[C@H]1CCC[C@H]1NC(=O)c1ccncc1	-
COc1ccc(N(C)C(=O)c2ccc3c(c2)N(S(C)(=O)=O)CC3)cc1	-
CNC(=O)CCn1ncc2cc(OCc3ccccc3-c3ccsc3)ccc21	6.3µM
COc1ccc(OC)c(CNC(=O)c2c(C)oc3ncn(CC(C)C)c(=O)c23)c1	10µM
COc1cc2nc(Nc3ccc(C)c(C)c3)nc(N)c2cc1OC	0.1µM
CC(=O)N[C@@H]1CN(C(=O)c2[nH]c3c(C)ccc(C)c3c2C)C[C@H]1C(C)C	-
O=C(Nc1ccccc1F)N1CCC(N2C(=O)C3(CCCCC3)C2c2ccccc2)CC1 (stereo not drawn)	-
Cc1ncccc1C(=O)N1CCC(N2C(=O)C3(CCCC3)C2c2ccccc2)CC1 (stereo not drawn)	-
CN1CCN(Cc2nc(C3(O)CCN(Cc4ccc(C(F)(F)F)cc4)CC3)cs2)CC1	-
O=C(/C=C/c1ccc(F)cc1)Nc1nc2n(n1)C(c1ccc(Cl)cc1)C=C(c1ccccc1)N2 (stereo not drawn)	11.2µM
O=C(O)C1(CC2CC2)CCCN(Cc2ncccn2)C1 (stereo not drawn)	-
COC(=O)c1c(NC(=O)COc2ccc(Cl)cc2C)sc2c1CCCCC2	-
Cc1cnn(CC(=O)N(C)C2CCc3nn(CC4CC4)c(=O)n3CC2)c1 (stereo not drawn)	-
Cn1c([C@H]2CCN(C3CCCCC3)C2)nc2ccccc21	-
O=C(C1CCC1)N1CCN(Cc2ccccc2)CC(O)C1 (stereo not drawn)	-
O=C(Nc1ccc(Br)cc1)c1ccc(F)c(S(=O)(=O)NC2CCCCCC2)c1	1.26µM
CN(C)c1ccc2ncc(Nc3ccccc3)n2n1	-
CCOc1ccc(OCC)c(NC(=O)C2CCCN(S(=O)(=O)c3ccc(C)cc3)C2)c1 (stereo not drawn)	-
Cc1ccc(CNC(=O)Cn2c(-c3cccs3)cc3cc(Cl)ccc32)cc1	-
CC1CCN(C(=O)c2cnn(-c3ccc(Cl)cc3)c2C2CCN(C(=O)OC(C)(C)C)CC2)CC1	-
O=C(NCc1nc(-c2cccc(F)c2)c(-c2ccccn2)[nH]1)[C@@H]1C[C@@H](O)CN1	-
CC(c1ccon1)N(C)C(=O)c1ccc(OC2CCN(S(=O)(=O)N(C)C)CC2)cc1 (stereo not drawn)	-
Cc1nc(N2CC[C@@H](NC(=O)c3cnccn3)[C@H](O)C2)c2ccsc2n1	-
O=C(NC1CCOC2(CCOCC2)C1)c1ccc(-c2cnco2)cc1 (stereo not drawn)	-
SMILES	Pf Dd2 growth
COc1ccc(CNC(=O)[C@@H]2Cc3nc[nH]c3CN2Cc2ccc(Cl)cc2)cc1	13µM
Cc1ccc(C)c(NC(=O)Cn2c(N3CCCCC3)nc(C)c(C)c2=O)c1	-
CCC(O)CNc1ccc(-c2nc(COC)no2)cn1 (stereo not drawn)	-
COC(=O)C(NC(=O)N1CCCCCCn2c(nnc2-c2ccc(F)cc2)CC1)C(C)C (stereo not drawn)	-
CCn1nc(C(C)C)cc1C(=O)NCCCn1nc(C)c(Cl)c1C	-
O=C(CCn1ccn2nc3c(c2c1=O)CCCC3)Nc1ccc(Oc2ccccc2)cc1	-
COc1ccccc1N1CCN(S(=O)(=O)c2ccc(-c3coc(C)n3)cc2)CC1	-
COc1ccccc1/C=C/C(=O)Nc1nc2n(n1)C(c1ccc(F)cc1)C=C(c1ccccc1)N2 (stereo not drawn)	10µM
CCn1c(C(=O)N2CCC(C(=O)NCCCOC)CC2)cc2sccc21	-
CCn1cc(S(=O)(=O)c2cc(C)cc(C)c2)c(=O)c2cc(F)c(N3CCC(C)CC3)cc21	-
Cc1cccc(C)c1NC(=O)CCSCCc1ccccn1	-
COC(=O)c1ccccc1Nc1nc(-c2ccccc2)no1	-
O=C(NCc1nc2ccccc2[nH]1)C1CC(=O)N(c2n[nH]c3ccccc23)C1 (stereo not drawn)	-
COc1ccc(NC(=O)Cn2cccc2-c2nc(-c3ccccc3)no2)cc1	3.16µM
Cc1cccc(NC(=O)C(=O)NCC(c2ccc3c(c2)OCO3)N2CCN(C)CC2)c1C (stereo not drawn)	-
O=C(CCS(=O)(=O)c1cc2c3c(c1)CCN3C(=O)CC2)NCc1ccc(Cl)cc1	-
COc1ccc(N2CC(NC(=O)C3CCCCC3)CC2=O)cc1 (stereo not drawn)	-
CS(=O)(=O)N[C@H]1C[C@H]2C(=O)Nc3ccc(-c4cccc(C(F)(F)F)c4)cc3C(=O)N2C1	-
COCCn1c(=O)[nH]c2cc(C(=O)NCc3ccccc3Cl)ccc2c1=O	-
CC(C)NC(=O)NC[C@H]1C[C@@H]2CCN1C[C@@H]2CN1CCN(c2ncccn2)CC1	-
CC1(c2noc(-c3ccccc3)n2)CCN(C(=O)C2CCN(C(=O)c3ccc(=O)[nH]c3)CC2)CC1	-
O=C(O)COc1ccc(-c2nccc3c2C(=O)N(Cc2c[nH]c4ccccc24)CC(COc2ccccc2)O3)cc1 (stereo not drawn)	-
Cc1ccccc1C(=O)N1CCC2(CC1)OCC(C(=O)NC(C)C)N2C(=O)c1cccc(F)c1 (stereo not drawn)	-
CCOC(=O)c1c(NC(=O)C2c3ccccc3Oc3ccccc32)sc2c1CCC(CC)C2 (stereo not drawn)	-
Cc1ccc(CN(C(=O)Nc2cccc(Cl)c2)c2ccccn2)cc1	-
SMILES	Pf Dd2 growth
CN(Cc1ccccc1)C(=O)C[C@@H]1c2nc(NC(=O)CC(C)(C)C)sc2C[C@@H]2[C@](C)(CO)[C@H](O)CC[C@]21C	-
Cc1noc(C)c1CO[C@@H]1CCOC[C@H]1NC(=O)c1ccc2c(c1)CCCO2	-
CCOc1ccc(-c2nn(-c3ccc(F)cc3)c3c2cnc2ccc(F)cc23)cc1	-
Cc1ccccc1CN1CCOc2cc([S+](N)(=O)[O-])ccc2C1	-
O=C(NC(c1ccccc1)c1ccccc1)c1cnc2c(c1)N(C(=O)Cc1ccc(O)cc1)CCC2	12.6µM
CCc1ccccc1Nc1nn2c(=O)c3ccc(C(=O)NC(C)C)cc3nc2s1	-
CCOC(=O)c1ccccc1NC(=O)Cn1c(=O)n(Cc2ccc(C(=O)NCc3ccc4c(c3)OCO4)cc2)c(=O)c2ccccc21	-
CN(CC1CCOCC1)C(=O)c1cc(Cl)ccc1F	-
O=C1CCCCC(C(=O)NCc2cccc(F)c2)N1 (stereo not drawn)	-
CCC(=O)N1CCc2cc(Br)cc(S(=O)(=O)CCC(=O)Nc3cccc(C)c3C)c21	-
O=C(NC1CCCC1)c1ccc2c(=O)n(Cc3ccccc3)c(SCc3cccc(F)c3)nc2c1	-
CCOC(=O)c1c(NC(=O)C(C)Sc2cn(CCNC(=O)c3c(F)cccc3F)c3ccccc23)sc2c1CCC2 (stereo not drawn)	7.9µM
CCCCNC(=O)[C@H]1CCC[C@H]1NC(=O)c1ccncc1	-
CCc1ccc(CNC(=O)c2cc3c(s2)-c2ccccc2OC3)cc1	-
COc1ccc(C(=O)NC2CCCN(c3cc(-c4ccccc4)[nH]n3)C2)cc1 (stereo not drawn)	-
CS(=O)(=O)N1C[C@H]2CCN(Cc3cc(Cl)ccc3F)C[C@H]21	-
COc1ccccc1-c1[nH]ncc1CN1CCC2(CC1)CC(O)CCO2 (stereo not drawn)	-
COc1ccc(NC(=O)C2CCCN(c3cnccn3)C2)c(OC)c1 (stereo not drawn)	-
Cc1ccc(NC(=O)c2nn(C)c3c2CS(=O)(=O)c2ccccc2-3)c(Cl)c1	-
COc1ccccc1CNC(=O)C1Cn2cccc2C(=O)N1Cc1cccnc1 (stereo not drawn)	4.5µM
CNCC(=O)N1CCCC(N2CCN(c3ccc(OC)cc3)CC2)C1 (stereo not drawn)	-
COc1ccc(NC(=O)NC[C@@H]2C=C(C)[C@H](CC(=O)NCCN(C)C)C[C@H]2C(C)C)cc1	-
COc1ccc(CNC(=O)[C@@H]2Cc3nc[nH]c3CN2Cc2ccc(CO)o2)cc1	-
CC(=O)N1CCc2c(sc3c2c(=O)n(CCc2ccccc2)c(=O)n3Cc2ccccc2C)C1	7.9µM
O=C(C1CCCC1)N1CC2(CCCCN2Cc2cccnc2)Cc2ccccc21 (stereo not drawn)	7.9µM
Cc1ccc(-c2nnc(C3CN(C(=O)c4n[nH]c5ccccc45)CC34CCOCC4)o2)cc1 (stereo not drawn)	8.91µM
COc1ccccc1N1CCN(C(=O)Cn2ccn3nc(-c4ccc(F)cc4)c(CO)c3c2=O)CC1	8.91µM
COCCCNC(=O)c1cc2c(-c3cccc(OC)c3)nn(C)c2s1	-
